# The panel holds about 83,000 compounds, 20% with a hit somewhere; the sample as a whole holds those more often.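 Values shown are percent growth following 48 h exposure of cells in 96-well plates to a single concentration of compound; below 10 was considered active.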 Unmarked numbers belong to inactive results. Activity calls are given as the source filed them.
# Key:
# Test in all cases: NCI-60 one-dose screen, 48 h (100 = growth as untreated, 0 = no growth, -100 = all killed)
# Conditions in all cases: 10 µM unless noted
# [1] = test system: NCI-H23 lung
# [2] = test system: NCI-H226 lung
# [3] = test system: NCI-H322M lung
# [4] = test system: HOP-62 NSCLC
# [5] = test system: NCI-H460 lung
# [6] = test system: HOP-92 NSCLC
# [7] = test system: NCI-H522 lung
# [8] = test system: A549/ATCC NSCLC
# [9] = test system: 786-0 renal
# [10] = test system: COLO 205 colon
# [11] = test system: DU-145 prostate
# [12] = test system: K-562 leukemia
# [13] = test system: MALME-3M melanoma
# [14] = test system: MDA-MB-231 breast
# [15] = test system: RXF 393 renal
# [16] = test system: SF-268 CNS
# [17] = test system: SF-295 CNS
# [18] = test system: SF-539 CNS
# [19] = test system: UACC-257 melanoma
# [20] = test system: M14 melanoma
SMILES,growth [1],growth [2],growth [3],growth [4],growth [5],growth [6],growth [7],growth [8],growth [9],growth [10],growth [11],growth [12],growth [13],growth [14],growth [15],growth [16] [%],growth [17],growth [18],growth [19],growth [20] [%]
CC(=O)O[C@H](C[C@H](C(C)C)N(C)C(=O)[C@@H](NC(=O)[C@H]1CCCCN1C)C(C)C)c1nc(C(=O)NC2CCC(C(=O)O)CC2)cs1 (stereo not given in full),64.8%,90.6%,72.4%,47.1%,26.7%,38%,-6.59% (active),57.8%,46%,32.6%,41.1%,22.8%,61.8%,64.1%,44.1%,48.2,35.1%,27.5%,50%,41.5
COc1ccc([As]=[As]c2ccc(OC)c(NCS(=O)(=O)O)c2)cc1NCS(=O)(=O)O (stereo not given),23.3%,61.9%,95.6%,39.7%,88.2%,-21.9% (active),-32.9% (active),69.4%,-46.4% (active),2.8% (active),43.1%,-2.74% (active),-44.6% (active),4.41% (active),-17.9% (active),17.8,80%,2.54% (active),27.6%,19.2
CCOP(=O)(NC[C@H]1O[C@](O)(CO)[C@@H](O)[C@@H]1O)OCC,97.4%,75.9%,112%,91%,105%,93.1%,88.3%,96.6%,99.8%,102%,105%,97.5%,89.1%,94.3%,96.4%,94.4,104%,96.3%,98.4%,93.1
CC(C)[C@@H]1NC(=O)[C@]2(C)CSC(=N2)c2csc(n2)CNC(=O)C[C@@H](/C=C/CCS)OC1=O,8.6% (active),0.257% (active),7.74% (active),-1.73% (active),8.13% (active),-21.5% (active),-25.2% (active),-15.1% (active),10.2%,-78.3% (active),8.24% (active),8.34% (active),21.4%,12%,-57.7% (active),11.3,6.21% (active),21%,-42.5% (active),10.1
O=[N+]([O-])CC(O)C(Cl)(Cl)Cl (stereo not given),98.6%,103%,103%,99.8%,101%,93.2%,99.1%,106%,103%,98.2%,117%,113%,97.5%,122%,116%,101,102%,92.6%,111%,104
CN(C)CCCOc1ccc2c(c1)c(C(=O)C(=O)NCCO)cn2Cc1ccccc1,95.6%,103%,105%,100%,105%,92.1%,99%,105%,93.3%,107%,106%,106%,97.1%,104%,89.1%,97.7,103%,103%,102%,101
CO[C@H]1CC[C@@]2(C)C(=CC[C@@H]3[C@@H]2CC[C@]2(C)C(=O)C(=O)C[C@@H]32)C1,99.5%,96.1%,120%,106%,102%,83.7%,98%,111%,107%,118%,116%,101%,111%,103%,26.3%,103,110%,104%,120%,102
CC(=O)C(c1c(O)c2ccccc2oc1=O)c1cc(=O)oc2c1ccc1ccccc12 (stereo not given),100%,90.7%,106%,90.9%,102%,65.4%,96.2%,97%,96.3%,112%,115%,96.7%,98.7%,89.8%,97%,103,96.3%,92.7%,102%,102

# — PubChem BioAssay (NCI)
